Screens: PubChem, several laboratories
eIF4E-4G inh – eIF4E/eIF4G interaction inhibition in translation initiation; 0.37% of 220,000 active; inhibition, % at 21.7 µM; TR-FRET eIF4E-eIF4GI(517-606) binding, 2 h; P63073+Q04637;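 active means inhibition above about 30%, limit read from the data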
eIF4H FP inh – inhibitors of RNA binding by human eIF4H; AID 2012; 0.94% of 290,000 active; inhibition, % at 35 µM; eIF4H fluorescence polarization binding assay; Q15056;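 further: calls also rest on retests at 20 µM and on dose response follow-up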
PERK inhibitor – inhibitors of human PERK kinase; Q9NZJ5; CHO PERK-DD fusion, SEAP luminescence translation reporter; AID 1416; inhibition, % at 5.6 µM; 0.17% of 220,000 active;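 active means inhibition above the mean inhibition of all tested compounds plus 3 SD, set separately per screening campaign, cut at about 2.9% in these data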;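 further: PERK kinase domain activated by AP20187 dimerizer at 100 nM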
PABP FP inh – PABP-poly(A) binding inhibition; P11940; PABP-poly(A) RNA binding, fluorescence polarization; inhibition, % at 35 µM; 1% of 290,000 active;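 further: calls also rest on retests at 20 µM and on dose response follow-up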
MLLE-PAM2 inh – blocks PAM2 peptide binding to the PABP1 MLLE domain; inhibition, % at 20 µM; GST-MLLE / FITC-PAM2 fluorescence polarization; 0.36% of 360,000 active; in the data active means inhibition above about 35%, passing the limit was not always enough
Large screens that a line does not name were inactive; [ ] = dose if it differs, or a comment. Most compounds without a hit are left out; they make up all but 1.6% or so of the library. Unless noted, how the calls were made is not given here.

Cc1cc(-n2[nH]c(C)c(C)c2=O)nc(-c2ccccc2O)n1	none
COc1ccc2c(c1)CCC1C2CCC2(C)C(O)C(=O)CC12 (stereo unspecified)	none (no result: eIF4E-4G inh, eIF4H FP inh, PERK inhibitor, PABP FP inh)
c1cnc2ccc(C(c3nnnn3C3CCCCC3)N3CCN4CCCC4C3)cc2c1 (stereo unspecified)	none
COc1ccc(OC)c(C(O)c2ncc(-c3ccccc3Cl)[nH]2)c1 (stereo unspecified)	none (no result: eIF4E-4G inh, eIF4H FP inh, PERK inhibitor, PABP FP inh)
Cc1ccc(C(=O)N2CCN(C(=O)c3ccc(C)c(C)c3)C(C)C2)cc1C (stereo unspecified)	none (no result: eIF4E-4G inh, eIF4H FP inh, PABP FP inh, MLLE-PAM2 inh)
CCC(C)[C@H](NC(=O)C1CC(=O)N(c2ccc3c(c2)OCO3)C1)C(=O)NC1CCCCC1 (stereo partly specified)	eIF4H FP inh inconclusive, PABP FP inh inconclusive, MLLE-PAM2 inh 49 (no result: eIF4E-4G inh, PERK inhibitor)
CCC(=O)NC(=S)Nc1ccc(NC(=O)c2ccc([N+](=O)[O-])cc2)cc1	eIF4E-4G inh 55.8[fluorescence artefact?]
Cc1occc1C(=O)N/N=C/C=C/c1ccc(N(C)C)cc1	none (no result: eIF4E-4G inh, PERK inhibitor)
CCNC(=S)N=Nc1c(O)[nH]c2ccc([N+](=O)[O-])cc12	MLLE-PAM2 inh 45
COc1ccccc1NS(=O)(=O)c1ccc(N/N=C/C=C/c2ccccc2[N+](=O)[O-])c([N+](=O)[O-])c1	none
COC(=O)c1sccc1NC(=S)Nc1cc(C)cc(C)c1	MLLE-PAM2 inh 38
O=C1CCCC(O)=C1N=Nc1ccc2c(c1)OCO2	none
Cc1ccccc1-c1nc(S(=O)(=O)c2ccccc2)c(N2CCCC2)o1	MLLE-PAM2 inh 41.6 (no result: eIF4E-4G inh, eIF4H FP inh, PERK inhibitor, PABP FP inh)
CN1C(=O)S/C(=C/c2cccn2-c2cccc(C(=O)O)c2)C1=O	none
CSc1nc(O)c(C(c2ccccc2)c2c(O)nc(SC)[nH]c2=O)c(=O)[nH]1	none (no result: eIF4E-4G inh, PERK inhibitor)
CCC(C)NC(=O)c1cn(CC)c2ccc(S(=O)(=O)N(C)C)cc2c1=O (stereo unspecified)	none
CN(C)c1ccnc2c[cH-]cc12.[Fe].c1ccc(-[c-]2[c-](-c3ccccc3)[c-](-c3ccccc3)[c-](-c3ccccc3)[c-]2-c2ccccc2)cc1 (stereo unspecified)	eIF4E-4G inh 41 (no result: PERK inhibitor)
Cc1ccc(NC(=O)CN2C(=O)S/C(=C\c3ccc(-c4cccc(C(=O)O)c4C)o3)C2=O)cc1C	eIF4E-4G inh 58, eIF4H FP inh 68
CC1CCN(C(=S)c2ccc(O)cc2)CC1	MLLE-PAM2 inh 37
N#CCCn1cc(C(=O)O)c(-c2cccs2)n1	none
O=C(COc1ccc(F)c(Cl)c1)NC(=O)NC1CCCC1	none (no result: eIF4E-4G inh, eIF4H FP inh, PERK inhibitor, PABP FP inh)
CCN(CC)c1ccc(/C=C2\CCC(/C=C(/C#N)C(=O)Nc3ccccc3F)=C2N2CCOCC2)cc1	none (no result: eIF4E-4G inh, eIF4H FP inh, PERK inhibitor, PABP FP inh)
CCCc1nnc(NC(=O)CCC(=O)NCc2ccccc2OC)s1	none
Nc1cccn2c(-c3ccc(Cl)c(Cl)c3)cnc12	eIF4H FP inh 95, PABP FP inh 32
Cc1ccccc1C(=O)N1CCC(C(=O)Nc2ccccn2)CC1	none (no result: eIF4E-4G inh, eIF4H FP inh, PERK inhibitor, PABP FP inh)
CC(C)N(C(=O)CSc1n[nH]c(=O)n1CCc1ccccc1)C(C)C	none (no result: eIF4E-4G inh, PERK inhibitor)
COc1cccc2c(=O)c3cccc(N)c3[nH]c12	eIF4H FP inh 94, PABP FP inh 8.7
COCC(=O)N1CCC(Oc2cccc(C(=O)NCc3ccccn3)c2)CC1	none (no result: eIF4E-4G inh, PERK inhibitor)
Cc1ccc2c(c1)N1C(=O)c3ccccc3C1C1=C(CC(C)(C)CC1=O)N2 (stereo unspecified)	eIF4H FP inh active
CO/N=C/C(c1ncc(C(F)(F)F)cc1Cl)S(=O)(=O)c1ccccc1 (stereo unspecified)	none (no result: eIF4E-4G inh, PERK inhibitor)
CCN1C/C(=C\c2cccc(C)c2)c2nc3ccccc3c(C(=O)O)c2C1	eIF4H FP inh inconclusive, PABP FP inh 88 (no result: MLLE-PAM2 inh)
O=C(O)Cc1ccc(NC(=O)c2ccc3c(c2)C(=O)N(Cc2ccco2)C3=O)cc1	eIF4H FP inh 100, PABP FP inh 59 (no result: eIF4E-4G inh, PERK inhibitor)
Cc1cccn2c(=O)c3cc(S(=O)(=O)c4ccc(F)cc4)c(=N)n(Cc4ccco4)c3nc12	eIF4H FP inh 83, PABP FP inh 65
Cc1[nH]n(C(N)=S)c(=O)c1N=Nc1ccc(S(=O)(=O)N2CCCCCC2)cc1	MLLE-PAM2 inh 40
CC1CCN(C(=O)CSc2nnc(-c3ccc(S(=O)(=O)N4CCOCC4)cc3)n2C)CC1	eIF4H FP inh 53, PABP FP inh 40
CCc1ccc(OCC(=O)NC(NC(=S)Nc2ccccc2OC)C(Cl)(Cl)Cl)cc1 (stereo unspecified)	eIF4H FP inh 77.5, PABP FP inh active
Cc1[nH]c2ccccc2c1CCO	none
CCC1=NN2C(=N)/C(=C/c3ccc(OS(=O)(=O)c4ccccc4)c(OC)c3)C(=O)N=C2S1	none (no result: eIF4E-4G inh, PERK inhibitor)
C/C(O)=c1/c(=O)nc2cccc3c2=c1c1ccccc1c3=O	eIF4H FP inh inconclusive, PABP FP inh inconclusive, MLLE-PAM2 inh 47 (no result: eIF4E-4G inh, PERK inhibitor)
COc1cc(C(=O)NCc2ccc(C(=O)NCC(OC)OC)cc2)cc(OC)c1OC	eIF4E-4G inh 63
COc1ccc2nc(N3CCCCC3)c(C#N)cc2c1	MLLE-PAM2 inh 40
c1ccc2c(c1)c1ccccc1n2CN1CCOCC1	none
Cc1ccc[n+](-c2[nH]c(=O)sc2/C=N/NC(=O)c2ccccc2[O-])c1	MLLE-PAM2 inh 48
CN1CCc2c(n(CC(O)CN3C(=O)c4ccccc4S3(=O)=O)c3ccccc23)C1=O (stereo unspecified)	none
COc1ccc(C(=O)Nc2ccccc2C(N)=O)cc1	eIF4E-4G inh 100[fluorescence artefact?]
Oc1c(C(c2ccccn2)N2CCC(Cc3ccccc3)CC2)cc(Cl)c2cccnc12 (stereo unspecified)	none (no result: MLLE-PAM2 inh)
CCOc1ccc(-c2c(C(=O)N/N=C/c3ccc(O)cc3)nnn2-c2nonc2N)cc1	none
COc1ccc(CCNC(=O)c2ccc(OCc3c(C)noc3C)cc2)cc1OC	none (no result: eIF4E-4G inh, eIF4H FP inh, PERK inhibitor, PABP FP inh)
COc1ccc(NC(=S)NC(NC(=O)c2ccccc2Cl)C(Cl)(Cl)Cl)c([N+](=O)[O-])c1 (stereo unspecified)	MLLE-PAM2 inh 39
O=S(=O)(/C=C/c1ccccc1)Nc1ccc(N2CCOCC2)cc1	none
CSc1nc(Sc2ccc(Cl)cc2)c2ccccc2n1	PERK inhibitor 2.9
Fc1cccc(NC(=S)Nc2cccnc2)c1	MLLE-PAM2 inh 42
CC1=C(C#N)c2nc(N)c(C#N)c(C)c2/C1=C\c1ccc(-c2ccccc2C(=O)O)o1	eIF4H FP inh 85.9, PABP FP inh 65.0
CCCc1cc(=O)oc2cc(OCC(=O)NC(Cc3c[nH]c4ccc(O)cc34)C(=O)O)c(Cl)cc12 (stereo unspecified)	eIF4H FP inh 52, PABP FP inh 20 (no result: eIF4E-4G inh, PERK inhibitor)
CCOC(=O)C1CCN(C(=O)Cn2cnc3sc(C)c(S(=O)(=O)N4CCC(C)CC4)c3c2=O)CC1	none (no result: eIF4E-4G inh, PERK inhibitor)
CC1CCN(C(=O)c2ccc3c(Cl)c4c(nc3c2)CCCC4)CC1	eIF4E-4G inh 82
CC(=O)Nc1ccc(/C=N/NC(=O)c2cc(-c3ccco3)nc3ccccc23)cc1	none
COc1ccc(NS(=O)(=O)c2cc(OC)ccc2OC)cc1	none (no result: eIF4E-4G inh, eIF4H FP inh, PERK inhibitor, PABP FP inh)
Cn1c(CC(=O)Nc2cccc(Cl)c2Cl)nnc1SCC(=O)NC1=NCCS1	none (no result: eIF4E-4G inh, PERK inhibitor)
CC(=O)C1=C(C)NC(SCC(=O)c2ccc(F)cc2)=C(C#N)C1c1ccco1 (stereo unspecified)	none
COc1cc(NC(=O)c2ccnc(N)c2)cc(C(=O)Nc2cccc(C(F)(F)F)c2)c1	none (no result: PERK inhibitor)
O=C(CSc1ncnc2ccccc12)NCc1ccco1	MLLE-PAM2 inh 44
CN(C)Cc1cc(O)c(CN(C)C)cc1O	MLLE-PAM2 inh 79
c1ccc(C2=NNC(c3ccccn3)=NN2)nc1	MLLE-PAM2 inh 43 (no result: eIF4E-4G inh, PERK inhibitor)
NC(=O)N/N=C/c1cn(-c2ccccc2)nc1-c1ccccc1	none
Cn1ccc(=O)c2cc([N+](=O)[O-])ccc21	none (no result: eIF4E-4G inh, eIF4H FP inh, PERK inhibitor, PABP FP inh)
CN(CCC#N)C(=O)COC(=O)c1c2c(nc3ccccc13)/C(=C/c1ccco1)CC2	eIF4H FP inh 95
COC(=O)c1scc(S(=O)(=O)c2ccccc2)c1N	none
